Shown are actives, neighbours in structure and some others; about 12% of the full set was active somewhere.
Sfp inh = Sfp phosphopantetheinyl transferase inhibition; actives 3.5% (n = 310,000); Biochemical Sfp PPTase activity, qHTS; Potency, µM, without a hit: largest response in the series, negative = inhibition, hits mostly inhibitors; Q9F4F7;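 also: the enzyme is Sfp with the accession as filed and its product quenches rhodamine fluorescence; 0% = enzyme reaction without inhibitor and -100% = no enzyme wells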
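Compounds were incubated with enzyme (final 15 nM) for 15 min at room temperature before substrate addition started the reaction. Fluorescence at 525 nm excitation, 598 nm emission was recorded immediately and after 30 minutes.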
HP1b chromo inh = inhibitors of HP1-beta chromodomain binding to methylated histone tails; Potency, µM (series often up to 114 µM), without a hit: top-dose activity change, negative = inhibition, most hits filed as inhibitors; AID 540317; AlphaScreen HP1-beta / biotin-H3K9me3 peptide binding; actives 0.56% (n = 390,000); P83916; also: nearly all actives have a fitted effect of over 70% in size
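HP1-beta protein (50 nM final) preincubated 30 min at room temperature with biotinylated H3(1-18)K9me3 peptide (50 nM) in PBS pH 7.4, 0.01% Tween-20, then compound added for 30 min. AlphaScreen streptavidin donor/nickel chelate acceptor beads (10 ug/mL final), 30 min dark, luminescence read.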
L3MBTL1 inh = inhibitors of human L3MBTL1. Q9Y468. AlphaScreen L3MBTL1–H3K9me1 peptide binding. AID 485360. actives 0.66% (n = 230,000). Potency, µM (titrated, usually from 57.1 µM), without a hit: at the highest dose activity, negative = inhibition, hits mostly inhibitors; also: % is scaled to controls: 0 for no effect and ±100 for the full control effect; nearly all actives have a fitted effect of over 60% in size
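AlphaScreen assay: L3MBTL1 (50 nM final) was preincubated 30 min at room temperature with biotinylated H3(1-15)K9me1 peptide (75 nM final), then 30 min with library compounds; streptavidin donor and nickel chelate acceptor beads (10 ug/mL final) added, 30 min dark.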
BAZ2B inh = inhibitors of human BAZ2B bromodomain; actives 4.4% (n = 360,000); Q9UIF8; AID 504333; Potency, µM (top dose mostly 114 µM), inactives show top-dose activity change, negative = inhibition, hits mostly inhibitors; AlphaScreen BAZ2B-H3K14Ac peptide displacement; also: % is scaled to controls: 0 for no effect and ±100 for the full control effect; nearly all actives have a fitted effect of over 60% in size
Target sequence (Q9UIF8 whole entry, looked up): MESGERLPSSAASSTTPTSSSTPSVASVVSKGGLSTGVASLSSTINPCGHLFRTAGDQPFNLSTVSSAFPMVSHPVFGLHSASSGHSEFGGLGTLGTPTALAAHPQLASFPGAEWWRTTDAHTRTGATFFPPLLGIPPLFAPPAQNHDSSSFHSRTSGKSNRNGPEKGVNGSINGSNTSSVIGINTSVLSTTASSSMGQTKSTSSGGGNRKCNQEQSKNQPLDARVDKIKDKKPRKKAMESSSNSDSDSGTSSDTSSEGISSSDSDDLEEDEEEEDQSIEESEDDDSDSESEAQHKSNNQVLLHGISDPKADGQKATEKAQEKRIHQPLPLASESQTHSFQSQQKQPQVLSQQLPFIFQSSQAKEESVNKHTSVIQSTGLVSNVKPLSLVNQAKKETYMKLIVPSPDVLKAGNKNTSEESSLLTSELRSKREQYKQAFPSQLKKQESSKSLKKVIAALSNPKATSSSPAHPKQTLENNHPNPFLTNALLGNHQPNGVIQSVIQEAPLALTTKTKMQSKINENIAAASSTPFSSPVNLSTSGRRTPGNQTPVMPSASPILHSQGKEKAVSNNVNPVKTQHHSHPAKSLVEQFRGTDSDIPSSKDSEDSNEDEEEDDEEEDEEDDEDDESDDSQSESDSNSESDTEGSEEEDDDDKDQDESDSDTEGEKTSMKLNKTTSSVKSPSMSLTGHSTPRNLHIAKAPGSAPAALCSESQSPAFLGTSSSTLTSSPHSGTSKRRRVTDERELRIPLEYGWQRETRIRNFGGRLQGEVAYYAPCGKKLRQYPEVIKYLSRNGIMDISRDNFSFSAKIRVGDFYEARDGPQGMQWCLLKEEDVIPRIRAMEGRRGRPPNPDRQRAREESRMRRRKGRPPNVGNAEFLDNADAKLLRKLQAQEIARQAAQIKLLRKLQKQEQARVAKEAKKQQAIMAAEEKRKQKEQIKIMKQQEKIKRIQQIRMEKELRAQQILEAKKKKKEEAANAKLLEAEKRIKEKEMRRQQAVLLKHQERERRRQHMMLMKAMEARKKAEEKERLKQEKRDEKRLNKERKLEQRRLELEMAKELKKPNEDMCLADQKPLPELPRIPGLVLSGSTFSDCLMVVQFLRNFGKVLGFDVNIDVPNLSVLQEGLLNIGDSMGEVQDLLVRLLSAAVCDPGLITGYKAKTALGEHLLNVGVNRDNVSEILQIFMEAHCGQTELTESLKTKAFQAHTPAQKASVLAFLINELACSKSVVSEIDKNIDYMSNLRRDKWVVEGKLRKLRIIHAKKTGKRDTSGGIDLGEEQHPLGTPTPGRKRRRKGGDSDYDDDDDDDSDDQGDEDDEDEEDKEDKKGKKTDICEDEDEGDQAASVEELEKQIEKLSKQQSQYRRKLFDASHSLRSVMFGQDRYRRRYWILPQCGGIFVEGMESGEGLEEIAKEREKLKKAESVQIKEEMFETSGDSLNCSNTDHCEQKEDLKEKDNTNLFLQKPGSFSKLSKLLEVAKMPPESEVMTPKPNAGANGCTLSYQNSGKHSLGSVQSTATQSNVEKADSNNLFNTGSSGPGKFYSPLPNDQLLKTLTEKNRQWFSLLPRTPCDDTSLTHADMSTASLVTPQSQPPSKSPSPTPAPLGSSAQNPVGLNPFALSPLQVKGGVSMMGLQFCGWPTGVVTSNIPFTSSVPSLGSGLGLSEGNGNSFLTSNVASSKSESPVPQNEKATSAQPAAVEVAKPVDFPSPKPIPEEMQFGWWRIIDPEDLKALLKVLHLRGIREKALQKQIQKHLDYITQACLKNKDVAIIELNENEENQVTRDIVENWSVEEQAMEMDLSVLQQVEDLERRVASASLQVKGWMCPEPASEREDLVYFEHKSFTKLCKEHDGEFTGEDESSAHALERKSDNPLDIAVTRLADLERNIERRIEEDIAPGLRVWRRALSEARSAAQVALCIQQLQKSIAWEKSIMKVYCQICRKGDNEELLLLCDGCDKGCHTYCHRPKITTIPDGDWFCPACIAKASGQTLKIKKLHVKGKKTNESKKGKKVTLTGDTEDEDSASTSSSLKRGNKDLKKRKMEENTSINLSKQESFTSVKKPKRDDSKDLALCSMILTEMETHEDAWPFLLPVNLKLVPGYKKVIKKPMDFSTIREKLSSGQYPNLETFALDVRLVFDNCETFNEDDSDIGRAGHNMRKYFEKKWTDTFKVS
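AlphaScreen displacement of biotin-H3(5-23)K14Ac peptide (50 nM final) from BAZ2B (50 nM final) in PBS pH 7.4, 0.01% Tween-20; complex preformed 30 min RT, then compounds (top 110 uM) 30 min RT, beads 20 min dark.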
G9a block = inhibitors of human histone lysine methyltransferase G9a. Q96KQ7. G9a H3K9 monomethylation, AlphaScreen, 2 h. Potency, µM (doses to about 102 µM), for inactives: top-dose activity, negative = inhibition, hits mostly inhibitors. actives 8.8% (n = 350,000). AID 504332; also: % is scaled to controls: 0 for no effect and ±100 for the full control effect; nearly all actives have a fitted effect of over 75% in size
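Step 1: enzyme (final 20 nM) with compound, 15 min RT. Step 2: substrate peptide 500 nM and SAM 20 uM, 2 h RT. Step 3: anti-H3K9me1 antibody and AlphaScreen beads, 10 min, then plate read.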
JMJD2A Tudor inh = blocks the human JMJD2A Tudor domain. O75164. AlphaScreen JMJD2A-Tudor / H3K4me3 peptide binding. Potency, µM (doses to about 114 µM), without a hit: at the highest dose activity change, negative = inhibition, usual class: inhibitors. actives 4.4% (n = 390,000). AID 504339; also: % is scaled to controls: 0 for no effect and ±100 for the full control effect; nearly all actives have a fitted effect of over 50% in size
* hit, by the source's call; ? = inconclusive; / = no result given; ! = a repeat was not active; [ ] = remark or other dose. Calls follow the shape of the dose curve; as a rule, active = well fitted curve in the direction sought with a large enough effect; inconclusive = small, poorly fitted or top-dose-only effect, or another doubt; inactive = no such curve, though single readings can be large; an effect the other way counts as inactive or inconclusive. Potency is read from the fitted curve at half-maximal effect.

SMILES	Sfp inh	HP1b chromo inh	L3MBTL1 inh	BAZ2B inh	G9a block	JMJD2A Tudor inh
CCOC(=O)c1c(N)sc(C(=O)Nc2ccccc2F)c1C	14%	17%	-8%	-19%	3%	-7%
COC(=O)c1cc(C)nc2c1C(=O)C(=O)C=C2N1CCOCC1	-11%	-23%	/	50µM*	45µM*	-10%
CCCS(=O)(=O)c1c(S(=O)(=O)CCC)c2c(N)cccn2c1C(=O)c1ccc(F)cc1	22µM*	23%	/	?	?	?
CCOc1c(Br)cc(C(N)=O)cc1OC	3%	-18%	-6%	-11%	-2%	56µM*
CC(C)CC(=O)Nc1nnc2n1CCS2	/	12%[57 µM]	/	-2%	?	-24%
Cc1ccc(-c2nc3nc(C)cc(N4CCN(c5cc(Cl)ccc5C)CC4)n3n2)cc1	/	23%	/	-5%	-36%[59 µM]	-5%
C=Cc1cc2c(cc1O)CCC1C2CCC2(C)C(O)CCC12 (stereo not given)	/	4%	/	/	/	-26%
O=C(/C=C/c1ccc2ccccc2n1)c1cc(Br)ccc1O	?	0%	?	56µM*	10µM*	?
Cc1noc(C)c1S(=O)(=O)N1CCc2nc(-c3ccccc3)c3c(c2C1)CO[C@@H](C)C3	-19%	/	/	/	/	/
CCN(CC)C(=O)CSc1nnc(-c2ccco2)n1Cc1ccco1	-4%	24%	-4%	-10%	40µM*	-19%
COc1ccc(COC(=O)N/C=C/c2ccco2)cc1	-10%	24%	-13%	-28%	50µM*	-3%
COc1ccccc1CNC(=O)CSCc1nc(-c2ccc(OC)c(OC)c2)oc1C	/	20%	/	?	?	-13%
Cc1cc(=O)oc2cc(OCC(=O)Nc3c(C(C)C)cccc3C(C)C)ccc12	/	2%	/	-4%	9%[59 µM]	-17%
CCOC(=O)C1=C(C)OC(N)=C(C#N)C1c1cc2ccccc2nc1N1CCCCC1 (stereo not given)	8%	66%	12%	-2%	11µM*	2%
CCCNC(=O)N1CCCN(S(=O)(=O)c2ccc3c(ccn3CC)c2)CC1	/	22%[57 µM]	/	1%	1%[59 µM]	-11%
Cc1ccc(NC(=S)N=Nc2c(O)[nH]c3ccccc23)cc1	2%	10%	-9%	/	35%	-22%
O=C(Nc1cccc(-c2ccc(N3CCCCC3)nn2)c1)c1ccc(Br)o1	/	7%	-19%	-6%	28µM*	-15%
Cc1ccc(NC(=S)N/C(=N/S(=O)(=O)c2ccccc2)c2ccccc2)cc1	?	-24%	/	-31%	13µM*	-30%
CCc1ccc(-c2cc(C(=O)N/N=C/c3ccccn3)[nH]n2)cc1	-11%	-2%	/	-15%	99%[59 µM]	-28%
COc1ccccc1CN1CCC2(CC1)CCN(C(C)=O)CC2	17%	/	/	/	10%[12.7 µM]	/
O=C(C1=C[C@@H]2[C@H]3C(=O)N(c4cccc(Cl)c4)C(=O)[C@H]3[C@@H](C(=O)c3ccc(Cl)cc3)N2C=C1)c1ccccc1	-3%	-21%	1%	-9%	3.2µM*	?
O=C(Nc1nc2nc(-c3ccccc3)cc(=O)n2[nH]1)c1ccc(Cl)cc1	/	26%	/	79µM*	?	?
Cc1ccc(/C(=C\CN2CCCC2)c2ccccn2)cc1	-10%	/	/	-16%	7.5µM*!	-6%
COc1ccc(N2Cc3ccc(C(=O)N/N=C\c4ccc(O)cc4O)cc3C2)cc1	-13%	/	/	?	28µM*	/
CCOC(=O)C1=C(C)OC(N)=C(C#N)C1c1cc(C)sc1C (stereo not given)	5%	29%	-2%	-26%	/	-11%
COc1ccc(C(=O)NCC(c2ccc3c(c2)OCO3)N2CCN(c3ccc(OC)cc3)CC2)cc1 (stereo not given)	/	2%	-3%	?	6.3µM*	?

Bioassay records (PubChem BioAssay)
